According to article PMC5700166:

Experiments:
Assay in all cases: protein-binding microarray (PBM); PBM: ~300 nM protein, 6 mM HEPES pH 7.8, 80 mM KCl, 0.5 mM EDTA, 0.5 mM EGTA, 6% glycerol, 35 ng/ul poly-dIdC, 1% milk, 1 h, room temperature; Ap Aiptasia and Nv Nematostella (sea anemones) / Co Capsaspora / Aq Amphimedon (sponge) / Dm Drosophila / Hu human; RHD is the Rel homology domain; high values mean tight binding
Conditions in all cases: dsDNA, one strand shown
[1] = molecular target: T1, GST-Ap-NF-kB RHD (Exaiptasia pallida (Aiptasia), UniProt A0A913YAJ5 2-422)
T1 sequence: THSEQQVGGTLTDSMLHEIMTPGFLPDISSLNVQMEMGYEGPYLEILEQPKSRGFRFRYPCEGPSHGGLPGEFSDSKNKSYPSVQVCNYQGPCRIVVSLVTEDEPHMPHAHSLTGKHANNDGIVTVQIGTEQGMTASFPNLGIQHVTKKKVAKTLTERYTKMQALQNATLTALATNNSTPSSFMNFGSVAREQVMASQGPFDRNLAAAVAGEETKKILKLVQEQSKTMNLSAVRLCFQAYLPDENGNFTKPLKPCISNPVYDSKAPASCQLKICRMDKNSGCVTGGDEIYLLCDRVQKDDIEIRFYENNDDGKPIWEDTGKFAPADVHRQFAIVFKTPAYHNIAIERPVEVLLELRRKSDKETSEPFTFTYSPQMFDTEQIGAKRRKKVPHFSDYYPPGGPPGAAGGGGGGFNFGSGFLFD

[2] = molecular target: T2, GST-Nv-NF-kB (Cys allele) (Nematostella vectensis, UniProt E5G601 2-411)
T2 sequence: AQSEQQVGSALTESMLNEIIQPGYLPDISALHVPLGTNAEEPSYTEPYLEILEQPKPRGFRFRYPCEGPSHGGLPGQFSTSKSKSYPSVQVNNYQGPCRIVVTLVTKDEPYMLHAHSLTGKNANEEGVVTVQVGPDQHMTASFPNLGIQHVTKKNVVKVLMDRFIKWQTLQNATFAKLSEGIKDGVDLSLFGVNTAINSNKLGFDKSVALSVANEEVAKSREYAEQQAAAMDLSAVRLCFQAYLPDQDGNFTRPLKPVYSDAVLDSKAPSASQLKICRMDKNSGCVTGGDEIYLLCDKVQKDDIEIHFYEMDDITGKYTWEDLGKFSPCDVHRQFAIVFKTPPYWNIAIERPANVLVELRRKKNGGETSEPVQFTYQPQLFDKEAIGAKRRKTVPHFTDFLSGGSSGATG

[3] = molecular target: T3, GST-Dm-Relish (Drosophila melanogaster, UniProt Q94527 99-473)
T3 sequence: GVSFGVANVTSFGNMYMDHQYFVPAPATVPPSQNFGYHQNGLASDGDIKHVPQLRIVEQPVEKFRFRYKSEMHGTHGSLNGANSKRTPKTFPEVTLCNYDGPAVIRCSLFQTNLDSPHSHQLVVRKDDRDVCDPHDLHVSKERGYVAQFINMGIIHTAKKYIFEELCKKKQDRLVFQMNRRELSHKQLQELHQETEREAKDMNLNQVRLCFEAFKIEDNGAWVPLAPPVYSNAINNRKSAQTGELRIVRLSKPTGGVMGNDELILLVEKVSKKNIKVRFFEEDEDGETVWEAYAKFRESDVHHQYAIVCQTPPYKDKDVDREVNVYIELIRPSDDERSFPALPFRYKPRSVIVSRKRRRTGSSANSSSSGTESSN

[4] = molecular target: T4, GST-Aq-NF-kB (Amphimedon queenslandica, UniProt A9Y5G7 2-389)
T4 sequence: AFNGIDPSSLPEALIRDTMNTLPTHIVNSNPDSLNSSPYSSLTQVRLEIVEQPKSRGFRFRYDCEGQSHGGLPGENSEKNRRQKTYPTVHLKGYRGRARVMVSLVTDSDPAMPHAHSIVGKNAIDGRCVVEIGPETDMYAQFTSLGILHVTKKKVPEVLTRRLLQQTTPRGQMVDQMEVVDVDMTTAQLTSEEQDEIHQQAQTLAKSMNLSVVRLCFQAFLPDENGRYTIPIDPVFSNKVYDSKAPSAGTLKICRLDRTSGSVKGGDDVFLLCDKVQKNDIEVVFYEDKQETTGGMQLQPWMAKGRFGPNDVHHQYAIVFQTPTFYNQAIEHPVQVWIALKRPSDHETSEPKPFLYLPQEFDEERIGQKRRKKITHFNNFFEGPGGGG

“CCGATTAACATCAAGGACTTCCCTGATGTTAATCGGGTCTTGATTCGCTTGACGCTGCTG” was tested. Which binding signal [1] did it give?
The binding signal was 2.9 z-score.

What about the binding signal [2] of the same sequence?
The binding signal was 3.39 z-score.

And the binding signal [3]?
The binding signal was 6.91 z-score.

What about the binding signal [4] of the same sequence?
The binding signal was 5 z-score.

Which results are given for “CCGATTAACATCAGGAAAAGCCCTGATGTTAATCGGGTCTTGATTCGCTTGACGCTGCTG”?
binding signal [1]: 2.12 z-score; binding signal [2]: 1.89 z-score; binding signal [3]: 4.12 z-score; binding signal [4]: 4.95 z-score

Which results are given for “CCGATTAACATCAGGAAGACCCCTGATGTTAATCGGGTCTTGATTCGCTTGACGCTGCTG”?
binding signal [1]: 3.9 z-score; binding signal [2]: 3.08 z-score; binding signal [3]: 3.8 z-score; binding signal [4]: 5.31 z-score

Which results are given for “CCGATTAACATCAAAAATTTACCTGATGTTAATCGGGTCTTGATTCGCTTGACGCTGCTG”?
binding signal [1]: 1.32 z-score; binding signal [2]: 3.04 z-score; binding signal [3]: 4.45 z-score; binding signal [4]: 2.7 z-score

With “CCGATTAACATCAGAAATTTACCTGATGTTAATCGGGTCTTGATTCGCTTGACGCTGCTG” as the sequence, how does the binding signal [1] read?
Its binding signal is 1.1 z-score.

What about the binding signal [2] of the same sequence?
Its binding signal is 2.05 z-score.

And the binding signal [3]?
Its binding signal is 2.77 z-score.

What about the binding signal [4] of the same sequence?
Its binding signal is 2.09 z-score.

Which results are given for “CCGATTAACATCAGAAATCCCGATGATGTTAATCGGGTCTTGATTCGCTTGACGCTGCTG”?
binding signal [1]: 3.14 z-score; binding signal [2]: 2.98 z-score; binding signal [3]: 3.98 z-score; binding signal [4]: 2.24 z-score

Which binding signal [1] does the source give for “CCGATTAACATCACGGGACATACTGATGTTAATCGGGTCTTGATTCGCTTGACGCTGCTG” here?
The binding signal was 1.83 z-score.

And the binding signal [2]?
Its binding signal is 1.3 z-score.

And the binding signal [3]?
Its binding signal is 1.8 z-score.

What about the binding signal [4] of the same sequence?
Its binding signal is 2.17 z-score.

Which binding signal [1] does the source give for “CCGATTAACATCAGGATATACCCTGATGTTAATCGGGTCTTGATTCGCTTGACGCTGCTG” here?
Its binding signal is 2.02 z-score.

And the binding signal [2]?
The binding signal was 2.26 z-score.

What about the binding signal [3] of the same sequence?
The binding signal was 2.67 z-score.

And the binding signal [4]?
Its binding signal is 4.83 z-score.
